Reference: PubChem BioAssay (NCATS)
“And” between values parts separate entries of the source, which are not always exact repeats. Identical values can stand only once. Records with an inconclusive call do not appear. The source made the active and inactive calls. Calls follow the shape of the dose curve; as a rule, active = well fitted curve in the direction sought with a large enough effect; inconclusive = small, poorly fitted or top-dose-only effect, or another doubt; inactive = no such curve, though single readings can be large; an effect the other way counts as inactive or inconclusive.

Assay: qHTS of pediatric cancer cell lines to identify multiple opportunities for drug repurposing: Confirmatory screen for LAN-5 cells (AID 1347113)
Conditions: LAN-5 neuroblastoma cell viability; series mostly up to 45.9 µM
How it was run: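 Viability after 48 h compound treatment at 37C, 500-1,000 cells/well, read as ATP luminescence with CellTiter-Glo. Primary screens used 11-point (MIPE, 0.78 nM-46 µM) or 8-point (NPC, 0.59 nM-46 µM) final concentrations; follow-up screens used 11-point dilutions.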
Also: nearly all actives have a fitted effect of over 65% in size.
Potency is read from the fitted curve at half-maximal effect.

SMILES | Potency
OC[C@H]1O[C@@H](n2cnc3c2NC=NC[C@@H]3O)C[C@H]1O | inactive
CO[C@H]1C=CC=C(C)C(=O)NC2=CC(=O)C(NCCN(C)C)=C(C[C@@H](C)C[C@H](OC)[C@@H](O)[C@@H](C)C=C(C)[C@@H]1OC(N)=O)C2=O | inactive
COc1cc(N2CCC(N3CCN(C)CC3)CC2)ccc1Nc1ncc(Cl)c(Nc2ccccc2S(=O)(=O)C(C)C)n1 | 0.185 µM (active)
Nc1ncnc2c1ncn2[C@@H]1O[C@@H](CO)[C@H](O)[C@H]1O | inactive
O=C(O)c1ccc(-c2c[nH]c3ncc(-c4ccccc4)cc23)cc1C1CCCC1 | inactive
COc1ccc(-c2nc(N3CCOCC3)c3sc(CN(C)c4ncc(C(=O)NO)cn4)cc3n2)cn1 | 0.465 µM (active)
CC1(C)O[C@H]2C[C@@H]3[C@H]4CCC5=CC(=O)C=C[C@]5(C)[C@@]4(F)[C@@H](O)C[C@]3(C)[C@]2(C(=O)CO)O1 | inactive
CC1(C)S[C@H]2[C@H](NC(=O)[C@@H](N)c3ccc(O)cc3)C(=O)N2[C@@H]1C(=O)O | inactive
CCc1ccc(OCc2ccccc2C(=O)Nc2ccc3nc(C)cc(N)c3c2)cc1 | 7.37 µM (active)
O=c1cc(-c2ccc(O)cc2)oc2cc(O)cc(O)c12 | inactive
CCOc1ccc(Nc2nc(-c3c(C)nc4ccccn34)cs2)cc1 | 1.47 µM (active)
COc1cc2ncnc(Nc3ccc(F)c(Cl)c3)c2cc1OCCCN1CCOCC1 | 33.9 µM (active)
CC1(C)CCC(CN2CCN(c3ccc(C(=O)NS(=O)(=O)c4ccc(NCC5CCOCC5)c([N+](=O)[O-])c4)c(Oc4cnc5[nH]ccc5c4)c3)CC2)=C(c2ccc(Cl)cc2)C1 | 5.85 µM (active)
CN(C)C1CCN(C(=O)c2ccc(NC(=O)Nc3nc(N4CCOCC4)nc(N4CCOCC4)n3)cc2)CC1 | 0.261 µM (active)
CC[C@]1(O)C[C@@H]2CN(CCc3c([nH]c4ccccc34)[C@@](C(=O)OC)(c3cc4c(cc3OC)N(C)[C@H]3[C@@](O)(C(=O)OC)[C@H](OC(C)=O)[C@]5(CC)C=CCN6CC[C@]43[C@@H]65)C2)C1 | 2.33 µM (active)
CO[C@H]1C(=O)[C@]2(C)[C@@H](OC)C[C@H]3OC[C@@]3(OC(C)=O)[C@H]2[C@H](OC(=O)c2ccccc2)[C@]2(O)C[C@H](OC(=O)[C@H](O)[C@@H](NC(=O)OC(C)(C)C)c3ccccc3)C(C)=C1C2(C)C | inactive
NC1=N[C@@]2(c3cc(NC(=O)c4ccc(F)cn4)ccc3F)COC[C@@H]2CS1 | inactive
CC1(C)CCC[C@@]2(C)[C@@H]1CC[C@@]1(C)OC(=O)C[C@H]21 | inactive
NS(=O)(=O)c1cccc2c1C(=O)c1cccc(O)c1C2=O | 1.85 µM (active)
O=C1c2ccccc2-[n+]2ccc3c([nH]c4ccccc43)c21 | 0.827 µM (active)
C=C1C(=O)[C@@]23C(CC[C@@H]1[C@H]2O)[C@@]12CO[C@]3(O)[C@@H](O)[C@@H]1C(C)(C)CC[C@@H]2O (some centres not stated) | 4.14 µM (active)
O=C1NC(=O)C(=Cc2ccc3c(c2)OC(F)(F)O3)S1 | inactive
CC(=O)Nc1ccc([C@H](C)C(=O)Nc2ncc(C(C)C)s2)cc1 | 3.69 µM (active)
O=C1C(Cl)=C(NCCN2CCOCC2)C(=O)c2ncccc21 | 2.93 µM (active)
CC(C)(C(=O)NCC(F)(F)C(F)(F)F)C(=O)N[C@@H]1C(=O)Nc2ccccc2-c2ccccc21 | inactive
CC(=O)O[C@]1(C(C)=O)CC[C@@H]2[C@@H]3C[C@H](C)C4=CC(=O)CC[C@]4(C)[C@H]3CC[C@@]21C | inactive
CC(C)n1nc(-c2ccc3oc(N)nc3c2)c2c(N)ncnc21 | 0.131 µM (active)

Assay: qHTS of pediatric cancer cell lines to identify multiple opportunities for drug repurposing: Confirmatory screen for DAOY cells (AID 1347114)
Conditions: DAOY medulloblastoma cells viability, cytotoxicity qHTS; series mostly up to 45.9 µM
How it was run: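 Viability measured as metabolically active cells via CellTiter-Glo luminescence following 48 hours of compound exposure, 11-point dilutions in confirmatory testing. 500-1,000 cells/well plated 5 hours before dosing; controls were DMSO and 2.3 µM bortezomib.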

SMILES | Potency
OC[C@H]1O[C@@H](n2cnc3c2NC=NC[C@@H]3O)C[C@H]1O | inactive
CO[C@H]1C=CC=C(C)C(=O)NC2=CC(=O)C(NCCN(C)C)=C(C[C@@H](C)C[C@H](OC)[C@@H](O)[C@@H](C)C=C(C)[C@@H]1OC(N)=O)C2=O | 18.5 µM (active)
COc1cc(N2CCC(N3CCN(C)CC3)CC2)ccc1Nc1ncc(Cl)c(Nc2ccccc2S(=O)(=O)C(C)C)n1 | 16.5 µM (active)
Nc1ncnc2c1ncn2[C@@H]1O[C@@H](CO)[C@H](O)[C@H]1O | inactive
O=C(O)c1ccc(-c2c[nH]c3ncc(-c4ccccc4)cc23)cc1C1CCCC1 | inactive
COc1ccc(-c2nc(N3CCOCC3)c3sc(CN(C)c4ncc(C(=O)NO)cn4)cc3n2)cn1 | 1.04 µM (active)
CC1(C)O[C@H]2C[C@@H]3[C@H]4CCC5=CC(=O)C=C[C@]5(C)[C@@]4(F)[C@@H](O)C[C@]3(C)[C@]2(C(=O)CO)O1 | inactive
CC1(C)S[C@H]2[C@H](NC(=O)[C@@H](N)c3ccc(O)cc3)C(=O)N2[C@@H]1C(=O)O | inactive
O=c1cc(-c2ccc(O)cc2)oc2cc(O)cc(O)c12 | inactive
CCOc1ccc(Nc2nc(-c3c(C)nc4ccccn34)cs2)cc1 | 0.0465 µM (active)
COc1cc2ncnc(Nc3ccc(F)c(Cl)c3)c2cc1OCCCN1CCOCC1 | 38 µM (active)
CC1(C)CCC(CN2CCN(c3ccc(C(=O)NS(=O)(=O)c4ccc(NCC5CCOCC5)c([N+](=O)[O-])c4)c(Oc4cnc5[nH]ccc5c4)c3)CC2)=C(c2ccc(Cl)cc2)C1 | inactive
CN(C)C1CCN(C(=O)c2ccc(NC(=O)Nc3nc(N4CCOCC4)nc(N4CCOCC4)n3)cc2)CC1 | 14.7 µM (active)
CC[C@]1(O)C[C@@H]2CN(CCc3c([nH]c4ccccc34)[C@@](C(=O)OC)(c3cc4c(cc3OC)N(C)[C@H]3[C@@](O)(C(=O)OC)[C@H](OC(C)=O)[C@]5(CC)C=CCN6CC[C@]43[C@@H]65)C2)C1 | 208 nM (active) and 233 nM (active)
NC1=N[C@@]2(c3cc(NC(=O)c4ccc(F)cn4)ccc3F)COC[C@@H]2CS1 | inactive
CC1(C)CCC[C@@]2(C)[C@@H]1CC[C@@]1(C)OC(=O)C[C@H]21 | inactive
NS(=O)(=O)c1cccc2c1C(=O)c1cccc(O)c1C2=O | 2.33 µM (active)
O=C1c2ccccc2-[n+]2ccc3c([nH]c4ccccc43)c21 | 1.85 µM (active)
C=C1C(=O)[C@@]23C(CC[C@@H]1[C@H]2O)[C@@]12CO[C@]3(O)[C@@H](O)[C@@H]1C(C)(C)CC[C@@H]2O (some centres not stated) | 11.7 µM (active)
O=C1NC(=O)C(=Cc2ccc3c(c2)OC(F)(F)O3)S1 | 26.1 µM (active)
CC(=O)Nc1ccc([C@H](C)C(=O)Nc2ncc(C(C)C)s2)cc1 | 4.65 µM (active)
O=C1C(Cl)=C(NCCN2CCOCC2)C(=O)c2ncccc21 | 7.37 µM (active)
CC(C)(C(=O)NCC(F)(F)C(F)(F)F)C(=O)N[C@@H]1C(=O)Nc2ccccc2-c2ccccc21 | inactive
CC(=O)O[C@]1(C(C)=O)CC[C@@H]2[C@@H]3C[C@H](C)C4=CC(=O)CC[C@]4(C)[C@H]3CC[C@@]21C | inactive
CC(C)n1nc(-c2ccc3oc(N)nc3c2)c2c(N)ncnc21 | 5.85 µM (active)
